Consider 17 compounds from PubChem BioAssay.

A short description of experiment [1]: sensitizers of A549 cells to miR-34 induction, primary screen, imaging, A549 dox-inducible miR-34, nuclei and caspase counts (AID 1347080). As to conditions: A549 miR-34 inducible, Hoechst nuclei count, 48 h.
Experiment [2] is described as follows: survival rescue of mitochondrial mutant cells in low glucose, primary screen, MELAS cybrids, Rieske KO mouse fibroblasts, CellTiter-Glo (AID 1508586;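 active means mean z-score across replicates of 1.96 or higher in either the MELAS or the Rieske mutant cell line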;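 further: z relative to plate mean and SD of compound and empty wells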).
[3] abbreviates: stronger effect = lower value, cell number ratio, induced over uninduced.
[4] abbreviates: measured here: relative caspase fold change +Dox/-Dox.
Setting [5] is: measured here: total cells with miR-34 induction, stronger effect = lower value.
[6] abbreviates: measured here: total cells without miR-34 induction.
Where [7] appears, read: MELAS cybrid survival, CellTiter-Glo 48 h, stronger effect = higher value.
[8] abbreviates: Rieske KO mouse fibroblast survival, CellTiter-Glo 72 h.

Active and inactive are the calls of the source.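 How the source made its calls, unless noted: active means compounds whose cell count with miR-34 switched on is under 0.7 times the count with it off; inactive means the rest.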
Further: test concentration not given here.

For the compound `Cc1cc(C)nc(NS(=O)(=O)c2ccc(NC(=S)NC(=O)COc3ccc(Br)cc3Cl)cc2)n1`, the fold change is 0.955 (inactive) in experiment [1] (setting [3]) and 1.42 in experiment [1] (setting [4]). For the same compound, the cell count was 7550 in experiment [1] (setting [5]) and 7900 in experiment [1] (setting [6]). Also, the z-score was -0.302 (inactive) in experiment [2] (setting [7]) and -3.08 in experiment [2] (setting [8]).

With `C=CCC1C=C(C)CC(C)CC(OC)C2O[C@@](O)(C(=O)C(=O)N3CCCC[C@H]3C(=O)OC(C(C)=CC3CCC(O)C(OC)C3)C(C)C(O)CC1=O)C(C)CC2OC` (some centres not stated), the fold change in experiment [1] (setting [3]) is 0.917 (inactive); in experiment [1] (setting [4]) it was 0.834. Moreover, the values for the cell count in experiment [1] (setting [5]) and in experiment [1] (setting [6]) were 7870 and 8580, respectively. Also, the z-score was -0.545 (inactive) in experiment [2] (setting [7]) and 0.683 in experiment [2] (setting [8]).

For `CC(C)OC(=O)C(C)N[P@](=O)(OCC1OC(n2ccc(=O)[nH]c2=O)[C@](C)(F)C1O)Oc1ccccc1` (some centres not stated), the fold change is 0.909 (inactive) in experiment [1] (setting [3]) and 0.639 in experiment [1] (setting [4]). Besides, the cell count turned out to be 9560 in experiment [1] (setting [5]) and 10500 in experiment [1] (setting [6]). For the same compound, the z-score was -0.378 (inactive) in experiment [2] (setting [7]) and 0.864 in experiment [2] (setting [8]).

`CC1O[C@@H](OC2C(O)C[C@H](OC3C(O)C[C@H](OC4CC[C@@]5(C)[C@H](CC[C@@H]6[C@H]5CC(O)[C@]5(C)C(C7=CC(=O)OC7)CC[C@]65O)C4)OC3C)OC2C)CC(O)C1O` (some centres not stated): the fold change is 0.837 (inactive) in experiment [1] (setting [3]) and 0.829 in experiment [1] (setting [4]). For the same compound, the cell count in experiment [1] (setting [5]) was found to be 400; in experiment [1] (setting [6]) it was 478. The z-score is 0.348 (inactive) in experiment [2] (setting [7]) and -0.197 in experiment [2] (setting [8]).

Consider `CC(C)CC(NC(=O)CNC(=O)c1cc(Cl)ccc1Cl)B(O)O` (configuration not stated), for which the fold change in experiment [1] (setting [3]) is 0.948 (inactive); in experiment [1] (setting [4]), 1.44. The cell count in experiment [1] (setting [5]) came to 1800; in experiment [1] (setting [6]) it was 1900. In addition, the z-score in experiment [2] (setting [7]) is -0.0464 (inactive); in experiment [2] (setting [8]), -3.37.

Consider `COc1ccc2cc1Oc1ccc(cc1)C[C@@H]1c3c(cc4c(c3Oc3cc5c(cc3OC)CCN(C)[C@@H]5C2)OCO4)CCN1C`, for which the fold change in experiment [1] (setting [3]) was 0.966 (inactive); in experiment [1] (setting [4]) it was 1.15. Also, the cell count turned out to be 4290 in experiment [1] (setting [5]) and 4440 in experiment [1] (setting [6]). Also, the z-score was -0.206 (inactive) in experiment [2] (setting [7]) and -0.161 in experiment [2] (setting [8]).

Turning to `COc1ccc(-c2ccc3c(N4CCOCC4C)nc(N4CCOCC4C)nc3n2)cc1CO` (configuration not stated), the fold change in experiment [1] (setting [3]) was 0.853 (inactive); in experiment [1] (setting [4]), 1.28. For the same compound, the figures for the cell count in experiment [1] (setting [5]) and in experiment [1] (setting [6]) were 2360 and 2770, respectively. The z-score in experiment [2] (setting [7]) is 5.74 (active); in experiment [2] (setting [8]), -3.07.

For the compound `Cc1cc(N2CCOCC2)cc2[nH]c(-c3c(NCC(O)c4cccc(Cl)c4)cc[nH]c3=O)nc12` (configuration not stated), the fold change is 1.08 (inactive) in experiment [1] (setting [3]) and 0.775 in experiment [1] (setting [4]). The cell count in experiment [1] (setting [5]) came to 928; in experiment [1] (setting [6]), 858. For the same compound, the z-score in experiment [2] (setting [7]) is -0.143 (inactive); in experiment [2] (setting [8]), -0.73.

Consider `CCCC(=O)O[C@@]1(C(=O)COC(C)=O)CC[C@H]2[C@@H]3CC(F)C4=CC(=O)C=C[C@]4(C)[C@]3(F)C(O)C[C@@]21C` (some centres not stated), for which the fold change in experiment [1] (setting [3]) is 0.767 (inactive); in experiment [1] (setting [4]) it was 1.77. Also, the values for the cell count in experiment [1] (setting [5]) and in experiment [1] (setting [6]) were 5160 and 6730, respectively. Besides, the values for the z-score in experiment [2] (setting [7]) and in experiment [2] (setting [8]) were -0.0529 (inactive) and -0.145, respectively.

Regarding `NCc1c[nH]c(=S)n1C1CCc2c(F)cc(F)cc2C1` (configuration not stated), the fold change in experiment [1] (setting [3]) is 0.817 (inactive); in experiment [1] (setting [4]) it was 2.13. The cell count in experiment [1] (setting [5]) was determined as 7940; in experiment [1] (setting [6]), 9720. In addition, the results for the z-score in experiment [2] (setting [7]) and in experiment [2] (setting [8]) were -0.197 (inactive) and -0.149, respectively.

Take `Cc1ccc(C(=O)N(CCCN)C(c2oc3cc(Cl)ccc3c(=O)c2Cc2ccccc2)C(C)C)cc1` (configuration not stated): the fold change in experiment [1] (setting [3]) is 0.942 (inactive); in experiment [1] (setting [4]), 0.732. Also, the figures for the cell count in experiment [1] (setting [5]) and in experiment [1] (setting [6]) were 1220 and 1290, respectively. In addition, the z-score is 2.62 (active) in experiment [2] (setting [7]) and 0.0146 in experiment [2] (setting [8]).

Regarding `CC(=O)OCC(=O)[C@]12OC(C)(C)OC1C[C@H]1[C@@H]3CC(F)C4=CC(=O)C=C[C@]4(C)[C@]3(F)C(O)C[C@@]12C` (some centres not stated), the results for the fold change in experiment [1] (setting [3]) and in experiment [1] (setting [4]) were 0.819 (inactive) and 1.14, respectively. The cell count in experiment [1] (setting [5]) worked out at 5400; in experiment [1] (setting [6]), 6590. The z-score in experiment [2] (setting [7]) was -0.325 (inactive); in experiment [2] (setting [8]), -0.647.

For `C[C@@H]1C(=O)O[C@H]2CC34[C@H]5C[C@@H](C(C)(C)C)C36C(OC(=O)[C@H]6O)O[C@@]4(C(=O)O5)[C@]21O` (some centres not stated), the results for the fold change in experiment [1] (setting [3]) and in experiment [1] (setting [4]) were 0.955 (inactive) and 1.23, respectively. For the same compound, the cell count came out at 7970 in experiment [1] (setting [5]) and 8340 in experiment [1] (setting [6]). Besides, the values for the z-score in experiment [2] (setting [7]) and in experiment [2] (setting [8]) were -0.0435 (inactive) and 0.0455, respectively.

In the case of `CC#CCn1c(N2CCCC(N)C2)nc2c1c(=O)n(Cc1nc(C)c3ccccc3n1)c(=O)n2C` (configuration not stated), the fold change in experiment [1] (setting [3]) is 0.91 (inactive); in experiment [1] (setting [4]) it was 0.676. For the same compound, the cell count came to 9950 in experiment [1] (setting [5]) and 10900 in experiment [1] (setting [6]). Further, the values for the z-score in experiment [2] (setting [7]) and in experiment [2] (setting [8]) were -0.379 (inactive) and 0.539, respectively.

For `NC(=O)C(CCC(F)(F)F)N(Cc1ccc(-c2ncon2)cc1F)S(=O)(=O)c1ccc(Cl)cc1` (configuration not stated), the fold change in experiment [1] (setting [3]) is 0.918 (inactive); in experiment [1] (setting [4]) it was 0.873. Also, the cell count in experiment [1] (setting [5]) was 6710; in experiment [1] (setting [6]), 7310. For the same compound, the figures for the z-score in experiment [2] (setting [7]) and in experiment [2] (setting [8]) were -0.464 (inactive) and 0.74, respectively.

In the case of `CCN1CCN(Cc2ccc(-c3cc4c(NC(C)c5ccccc5)ncnc4[nH]3)cc2)CC1` (configuration not stated), the fold change was 1.04 (inactive) in experiment [1] (setting [3]) and 0.932 in experiment [1] (setting [4]). The cell count in experiment [1] (setting [5]) came out at 3430; in experiment [1] (setting [6]) it was 3280. In addition, the z-score in experiment [2] (setting [7]) was -0.0772 (inactive); in experiment [2] (setting [8]), 0.518.

On to `CCCCC(F)(F)C(=O)CCC1C(O)CC(=O)C1CCCCCCC(=O)O` (configuration not stated), for which the fold change is 0.926 (inactive) in experiment [1] (setting [3]) and 0.726 in experiment [1] (setting [4]). The cell count in experiment [1] (setting [5]) worked out at 8100; in experiment [1] (setting [6]) it was 8740. The z-score in experiment [2] (setting [7]) is 0.0399 (inactive); in experiment [2] (setting [8]), -0.0235.
